Data as given in PubChem BioAssay AID1508602 (The Scripps Research Institute Molecular Screening Center, 2020).
“And” between values parts separate entries of the source, which are not always exact repeats. Identical values can stand only once. The campaign covered roughly 650,000 compounds. About 6,800 (1%) were called active. The sample as a whole holds a higher share of actives than the screen did. Values without a mark were called inactive. No stated cut-off is given here; in the data, active means activation above about 4.9%; inactive means the rest.

target: G-protein coupled receptor 151 (Homo sapiens) (UniProt Q8TDV0); test: activates the human receptor GPR151, primary screen, cell-based, PathHunter beta-arrestin, luminescence (AID 1508602); conditions: PathHunter beta-arrestin GPR151 cells, at 11.2 µM, hits give high values;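 further: 0% = median of compound wells and 100% = cells with positive control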
Sequence (Q8TDV0 whole entry, looked up): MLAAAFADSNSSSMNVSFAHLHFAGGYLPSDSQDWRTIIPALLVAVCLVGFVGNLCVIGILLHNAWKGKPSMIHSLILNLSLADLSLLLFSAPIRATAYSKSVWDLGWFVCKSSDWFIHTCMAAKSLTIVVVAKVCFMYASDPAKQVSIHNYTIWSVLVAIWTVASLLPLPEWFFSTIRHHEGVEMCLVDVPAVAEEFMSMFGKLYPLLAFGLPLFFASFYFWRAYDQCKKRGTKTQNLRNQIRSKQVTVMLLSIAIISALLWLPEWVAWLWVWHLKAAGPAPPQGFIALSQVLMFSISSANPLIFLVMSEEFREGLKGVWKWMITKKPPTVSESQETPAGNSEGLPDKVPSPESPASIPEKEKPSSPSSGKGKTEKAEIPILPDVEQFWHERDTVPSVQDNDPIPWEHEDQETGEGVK

SMILES	activation
Cc1ccc(S(=O)(=O)N2CC3CC3C2C(=O)Nc2ccc(F)cc2)cc1 (stereo not drawn)	0.0458%
CC/C(=N\N=C1/NC(=O)C(CC(=O)O)S1)c1ccc(C)cc1 (stereo not drawn)	-1.1%
O=C(Cn1nnc2ccccc21)N/N=C/c1cccnc1	0.99%
O=C(Nc1ccc(N2CCCCC2)c(Cl)c1)c1ccc([N+](=O)[O-])o1	1.67%
Cc1ccc(S(=O)(=O)c2nnn3c2nc(NCc2ccco2)c2ccccc23)cc1	-0.413%
C=CCSC1=C(C#N)C(c2ccc(Cl)cc2Cl)CC(=O)N1 (stereo not drawn)	5.51% (active)
Cc1ccc2c(c1)N(CC(=O)N1CCC(C)CC1)C(=O)c1cccnc1O2	5.35% (active)
CCOC(=O)CNC(=O)c1sc2ncn(CC(=O)Nc3ccc(C(C)C)cc3)c(=O)c2c1C	-1.34% and -1.19%
CCC(=O)Nc1c(C(=O)Nc2ccccc2)oc2ccccc12	-0.454%
COc1ccc(NC(=O)C2CC(=O)N(C3CCCCC3)C2)cc1 (stereo not drawn)	0.591%
COC(=O)C1(C)NC(c2ccccc2OC)C2C(=O)N(c3ccccc3)C(=O)C21 (stereo not drawn)	5.08% (active)
Cc1ccc(Cn2cc(C#N)c([N+](=O)[O-])n2)cc1	2.65%
CC(=O)Oc1cc2c(C(=O)NCCN3CCOCC3)c(C)oc2c2ccccc12	7.59% (active)
O=C(Nc1cc(Oc2cccnc2)cc([N+](=O)[O-])c1)c1cc2nc(-c3ccc(F)cc3)cc(C(F)(F)F)n2n1	0.0201%
O=C(CCn1nnc2ccccc21)N/N=C/c1ccc2ccccc2c1	-0.0304%
COc1ccc(C2(NC(=O)CCn3cnc4sc(C)c(C)c4c3=O)CCCCC2)cc1	4.94% (active)
COc1ccc(CCNc2ncnc3c2nc(Nc2cccc(N(C)C)c2)n3C(C)C)cc1	-3.07%
Fc1cccc(C2=NC3(CCCC3)NC2=S)c1	1.94%
CC(=O)c1ccc(-c2cnc3[nH]c(=O)n(C4CCCCC4)c3n2)s1	-0.0776%
COc1cccc(OC)c1C(=O)Nc1cc(C(=O)O)ccc1C	1.75%
NCCCC[C@@H]1NC(=O)[C@H]2CN(C(=O)OCc3ccccc3)CCN2C1=O	-0.551%
O=C(Nc1ccc(NC(=O)c2cccnc2Cl)cc1)c1ccco1	0.162%

SMILES	activation
Cc1ccc(S(=O)(=O)N2CCN(Cc3ccc(F)cc3)CC2)cc1	-0.354%
Cc1cccc2c(C(=O)N3CCOCC3)cc(-c3ccccc3)nc12	0.152%
COc1ccc(-c2cnn3ccc(Nc4ccc(O)cc4)nc23)c(OC)c1	-0.387%
COc1cccc(/C=N/NC(=O)CSc2nc(C)cc(C)n2)c1OC	1.66%
c1ccc(CN2CCC(Nc3nnnn3-c3ccccc3)CC2)cc1	0.295%
CCCOc1ccc(C2CC(=O)NC3=C2C(=O)CC(C)(C)C3)cc1 (stereo not drawn)	0.129%
COc1nc(Nc2ccccc2)nc(-c2ccc(C(=O)NC3CC3)cc2)n1	0.979%
CCOC(=O)CCC(=O)OC(C(=O)c1ccccc1)c1ccccc1 (stereo not drawn)	0.912%
CCSc1nnc(CC(N)=O)c2ccccc12	-0.522%
COCCNc1nc2nonc2nc1N(C)Cc1ccc(C)cc1	-1.03%
COc1cc(Nc2ccc(-n3cc(CC(=O)NCCCN4CCCC4=O)c4ccccc43)nn2)cc(OC)c1OC	-1.03%
O=C(Nc1nc2c(ccc3ccccc32)s1)c1cccc(Oc2ccccc2)c1	1.27%
O=C(CN1C(=O)c2ccccc2C1=O)NC(c1ccccc1)c1ccc(Br)cc1 (stereo not drawn)	5.23% (active)
CCC(C)C(=O)N1CCc2c(C(=O)NCc3ccsc3)c(OC)cc(=O)n2CC1 (stereo not drawn)	0.148%
Cc1nc(NC(=O)CSc2nnc3c(C)cc4cc5c(cc4n23)OCCO5)sc1C	0.827%
CCN(CC)S(=O)(=O)c1cccc(C(=O)N/N=C(\C)c2ccc(C#N)cc2)c1	-0.108%
O=C(Nc1ccc2[nH]ncc2c1)N1CCCNCC1	5.34% (active)
O=C(COc1ccc([N+](=O)[O-])cc1)Nc1cccc(Br)c1	0.574%
CCCCSc1nc2sc3c(c2c(=O)n1-c1ccc(OC)cc1)CCCC3	0.438%
CC1CCN(c2nc3ccc(C(=O)NCCCOC(C)C)cc3s2)CC1	-0.0522%
O=C(Nc1ccc(Cl)cc1F)c1ccc(SCC(=O)N2CCCCC2)c([N+](=O)[O-])c1	2.3%
O=C(/C=C/c1ccccc1)c1ccccc1O	5.61% (active)

SMILES	activation
COC(=O)c1oc2ccc(Br)cc2c1NC(C)=O	6.57% (active)
COCCN1C(=O)CC(CC(=O)NCc2nc3ccccc3[nH]2)(c2ccccc2C)C1=O (stereo not drawn)	6.75% (active)
COc1ccc(C2=NN(C(=O)c3cc(OC)c(OC)c(OC)c3)C(c3ccc(Cl)cc3)C2)cc1OC (stereo not drawn)	7.04% (active)
O=C(Nc1ccc2c(c1)C(=O)Nc1cc(Cl)ccc1O2)c1cccc(F)c1	-0.172%
O=C1/C(=C\c2cccs2)SC(=S)N1Cc1ccco1	-0.646%
CC(C)c1ccc(Nc2nccn3c(-c4cccc(CO)c4)cnc23)cc1	7.31% (active)
O=S(=O)(c1ccc(F)cc1)N1CCN(C(=S)NC2CCCC2)CC1	-1.65%
CCOC(=O)c1c(NC(=O)Cc2ccc([N+](=O)[O-])cc2)sc(C)c1C	-0.865%
CCc1ccc(CN(C)C(=O)CC2(c3ccccc3Cl)CC(=O)N(C)C2=O)cc1 (stereo not drawn)	0.519%
Cc1ccc(N=Cc2c(NCc3ccco3)nc3c(C)cccn3c2=O)cc1	-0.949%
NC(=O)C1CCN(C(=O)c2ccc(-c3ccccc3)cc2)CC1	5.25% (active)
CCCC(=O)NC(=S)Nc1ccc([N+](=O)[O-])cc1OC	0.167%
CC(NC(=O)C12CC3CC(CC(C3)C1)C2)c1ccccc1 (stereo not drawn)	1.54%
Cn1c2ccccc2c2nnc(SCC(=O)Nc3ccc(Cl)cn3)nc21	-1.79%
CC(C)[C@H](O)C(=O)N1CCC(C(=O)Nc2ccc3[nH]ncc3c2)CC1	-0.359%
CCN(CC)c1nc(Nc2ccccc2)nc(N2CCOCC2)n1	-0.263%
CCOc1ccc(CCNC(=O)Cn2c(-c3cncs3)nc3ccccc32)cc1OCC	-0.67%
COc1ccc([C@H](O)[C@@H]2CCCN(C(=O)OC(C)(C)C)C2)cc1	0.253%
CCOc1ccc(NC(=O)N2CCC(N(C)CCC(C)C)CC2)cc1	-0.0877%
C=CCn1c(SCC(=O)Nc2nc(C)cs2)nnc1C(C)NC(=O)c1cccs1 (stereo not drawn)	0.0682%
Cc1ccc(S(=O)(=O)Cn2nnnc2CN2CCN(c3ccccc3F)CC2)cc1	8.05% (active)
CCOC(=O)c1c(NC(=O)c2nn3c(C(F)(F)F)cc(-c4ccc(OC)cc4)nc3c2Cl)sc2c1CCCC2	0.0805%

SMILES	activation
CCN(CC)S(=O)(=O)c1ccc(C)c(NS(=O)(=O)c2cccc(C#N)c2)c1	5.51% (active)
COc1ccc2c(c1)C(Cc1csc(C)n1)(c1ccc(F)cc1)C(=O)N2 (stereo not drawn)	0.748%
COc1ccc(CN2CCNC(=O)C2CC(=O)N2CCCCC2)cc1OC (stereo not drawn)	1.79%
Cc1nc2ncnn2c(C)c1Cc1c(F)cccc1Cl	0.47%
O=C(Nc1ccc(N2CCOCC2)cc1)c1ccc2nc(Nc3ccncc3)sc2c1	0.271%
CC1C(=O)NC(=O)N1c1ccc(Cl)cc1 (stereo not drawn)	2.6%
Cc1cc(=O)[nH]c(SCC(=O)Nc2cccc3ccccc23)n1	15.8% (active)
O=C(NC1CC1)c1ccc(-c2nc(NCCN3CCOCC3)c3[nH]cnc3n2)cc1	2.27%
Cc1nn(CC(=O)N(CC2CCCO2)C2CCS(=O)(=O)C2)c(C)c1[N+](=O)[O-] (stereo not drawn)	0.461%
O=C(C(Cc1ccccc1)N1C(=O)C2C3c4ccccc4C(c4ccccc43)C2C1=O)N1CCOCC1 (stereo not drawn)	6.8% (active)
CC(NS(=O)(=O)c1ccc([N+](=O)[O-])cc1)C(=O)N/N=C/c1ccc(O)cc1 (stereo not drawn)	0.173%
CC(C)c1ccc(N2C(=O)C3C(C2=O)C2(c4ccccc4)C(=O)C3(c3ccccc3)C(c3ccccc3)=C2c2ccccc2)cc1 (stereo not drawn)	2.7%
COc1ccc(-c2cc(-c3cccs3)nc3sc(C(N)=O)c(N)c23)cc1	-1.24%
N#CCCN1c2ccccc2Sc2ccc(C(F)(F)F)cc21	1.1%
O=C(O)C1CCC(CNc2nc(=S)[nH]c3ccccc23)CC1 (stereo not drawn)	-0.367%
Cc1cccc(NC(=O)COc2ccc([N+](=O)[O-])cc2)c1	0.0864%
COCCn1nnnc1C(c1cc2c(C)cc(C)cc2[nH]c1=O)N1CCCC(C)C1 (stereo not drawn)	0.229%
Cc1ccc(CNC(=O)CN2C(=O)C3C4C=CC(C4)C3C2=O)o1 (stereo not drawn)	0.668%
COc1ccc(/C=C\C(=O)NCCc2cc3ccc(C)c(C)c3[nH]c2=O)cc1OC	-0.187%
COc1cc(Cl)c(C)cc1NC(=O)Cn1cnc2sc(C)c(C)c2c1=O	0.0902%
CCCCCC(=O)OCCNC(=O)c1cc2ccccc2oc1=O	-0.976%
O=C(Cn1cnc2c(cnn2-c2ccc(F)cc2)c1=O)NCCc1ccccc1	0.508%
